Where “and” joins values, the source holds several entries; their conditions need not be identical. Equal entries are not always repeated. Calls of active or inactive are those of the source.
Tests used:
[1] = tested on: Plasmodium falciparum Sir2 (PF13_0152, Sir2A); experiment: pfSir2 binders on small-molecule microarrays, primary screen, biochemical, small-molecule microarray, 635 nm fluorescence (AID 1098); details: small-molecule microarray binding, fluorescence 635 nm; higher = more signal;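 further: score merges spot fluorescence intensity with its signal-to-noise ratio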
[2] = small-molecule microarray binders of probe aDKK1, primary screen, biochemical, biotinylated probe, 635/667 nm fluorescence (AID 1099); details: higher = more signal;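 further: score merges 667nm spot fluorescence with signal to noise across triplicate slides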
[3] = small-molecule microarray binders of probe aCHRDL2, primary screen, biochemical, biotinylated probe, 635/667 nm fluorescence (AID 1100); details: higher = more signal
[4] = splicing luciferase reporter signal modulators, primary screen, spliceosome inhibition project, cell-based, HEK293, splice +/- reporter (AID 1101); details: luminescence, 24 h, higher = more signal, called active from +8 up or from −8 down;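 further: HEK293 cells carrying a splicing-competent luciferase reporter gene; test concentration not given here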
[5] = target: Fibroblast growth factor 10 (Homo sapiens) (UniProt O15520); experiment: FGF10 binders on small-molecule microarrays, primary screen, biochemical, small-molecule microarray, 635 nm fluorescence (AID 1102); details: FGF10 binding, fluorescence 635 nm, higher = more signal
[6] = tested on: glycogen synthase kinase-3 (GSK3A per assay name; protocol says GSK3B); experiment: GSK3 binders on small-molecule microarrays, primary screen, biochemical, small-molecule microarray, 635 nm fluorescence, GSK3A (AID 1103); details: small-molecule microarray binding, fluorescence 635 nm; higher = more signal; further: the record names both GSK3A and GSK3B
[7] = target: Epidermal growth factor receptor (Homo sapiens) (UniProt P00533); experiment: EGFR binders on small-molecule microarrays, primary screen, biochemical, small-molecule microarray, 635 nm fluorescence (AID 1104); details: EGFR binding, higher = more signal;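 further: score merges 667 nm emission intensity with spot signal to noise over triplicate slides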
[8] = target: Follistatin-related protein 3 (Homo sapiens) (UniProt O95633); experiment: FSTL3 binders on small-molecule microarrays, primary screen, biochemical, small-molecule microarray, 635 nm fluorescence (AID 1105); details: FSTL3 binding, higher = more signal;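 further: score merges emission near 667 nm and signal to noise per printed spot across three slides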
[9] = target: Dickkopf-related protein 1 (Homo sapiens) (UniProt O94907); experiment: DKK1 binders on small-molecule microarrays, primary screen, biochemical, small-molecule microarray, 635 nm fluorescence scan (AID 1106); details: DKK1 binding, higher = more signal;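 further: score merges emission near 667 nm with signal to noise over three replicate slides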
[10] = tested on: Inhibin beta A chain (activin A); experiment: INHBA (activin A) binders on microarrays, primary screen, biochemical, small-molecule microarray, 635 nm fluorescence scan (AID 1107); details: small-molecule microarray binding, higher = more signal;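 further: mouse activin A protein probed at 4.33 µg/mL on printed slides; score merges bound-protein fluorescence near 667 nm with spot signal-to-noise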
[11] = tested on: Human papillomavirus type 1a protein E7 (residues 44-93); experiment: HPV1a E7 fragment binders on microarrays, primary screen, biochemical, small-molecule microarray, residues 44-93, 635 nm fluorescence (AID 1108); details: small-molecule microarray binding, fluorescence 635 nm; higher = more signal;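 further: E7 fragment applied at 1 µg/mL in TBST for 1 h at 4 C; score combines spot fluorescence with its signal to noise ratio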
[12] = modulators of HCV replicon luciferase signal, primary screen, HCV replication inhibitor project, Huh7 cells, luciferase reporter (AID 1109); details: 48 h, higher = more signal;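 further: huh7 hepatoma cells harbouring a luciferase neomycin HCV replicon reporter; luciferase luminescence as measure of HCV replicon replication; test concentration not given here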
[13] = target: Left-right determination factor 2 (Homo sapiens) (UniProt O00292); experiment: LEFTY2 binders on small-molecule microarrays, primary screen, biochemical, small-molecule microarray, 635 nm fluorescence scan (AID 1110); details: LEFTY2 binding, higher = more signal
[14] = target: Calmodulin-1 (Homo sapiens) (UniProt P0DP23); experiment: CALM1 binders on microarrays, EGTA buffer, profiling panel, biochemical, small-molecule microarray, Cy5-labelled CALM1 (AID 1111); details: Cy5-CALM1 binding fluorescence, higher = more signal;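 further: labelled calmodulin applied in Tris saline Tween buffer holding calcium plus EGTA and DTT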
[15] = target: Calmodulin-1 (Homo sapiens) (UniProt P0DP23); experiment: calcium-bound CALM1 binders on microarrays, profiling panel, artefact control for SMM control-protein annotation, biochemical, small-molecule microarray, Cy5-labelled CALM1, plus calcium (AID 1112); details: Cy5-CALM1 binding fluorescence, higher = more signal;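 further: score merges spot fluorescence with signal to noise from triplicate slides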
[16] = small-molecule microarray binders of probe aWnt5a, primary screen, biochemical, biotinylated probe, 635/667 nm fluorescence (AID 1113); details: higher = more signal;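 further: score merges 667 nm fluorescence intensity with signal-to-noise per printed feature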
[17] = small-molecule microarray binders of probe aShh, primary screen, biochemical, biotinylated probe, 635/667 nm fluorescence (AID 1114); details: higher = more signal;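 further: probe is biotin-labelled aShh protein from a stem cell growth factor screen; measures binding of labelled protein to compounds printed on the slide; score merges feature fluorescence at 667 nm with signal-to-noise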
[18] = small-molecule microarray binders of probe aNog, primary screen, biochemical, biotinylated probe, 635/667 nm fluorescence (AID 1115); details: higher = more signal;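 further: probe is biotinylated aNog protein used at 0.15 µg/mL for 1 h at 4 C; z-score combines 667 nm fluorescence of each spot with its signal to noise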
[19] = target: Torsin-1A-interacting protein 1 (Homo sapiens) (UniProt Q5JTV8); experiment: LAP1 binders from COS7 cell lysate, primary screen, small-molecule microarray, 635/667 nm fluorescence (AID 1116); details: COS7-hLAP1 lysate binding, 635 nm fluorescence, higher = more signal
[20] = target: Alpha-bungarotoxin (Bungarus multicinctus) (UniProt P60615); experiment: alpha-bungarotoxin binders on microarray, profiling panel, artefact control for SMM control protein annotation, biochemical, small-molecule microarray, Alexa647 label, 635/667 nm fluorescence (AID 1117); details: alpha-BTX-A647 binding fluorescence, higher = more signal
Sequence of Alpha-bungarotoxin (Bungarus multicinctus) (P60615 whole entry, looked up): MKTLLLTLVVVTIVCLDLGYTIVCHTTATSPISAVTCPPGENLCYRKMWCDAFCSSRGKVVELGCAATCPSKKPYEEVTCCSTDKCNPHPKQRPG

Sequence of Torsin-1A-interacting protein 1 (Homo sapiens) (Q5JTV8 whole entry, looked up): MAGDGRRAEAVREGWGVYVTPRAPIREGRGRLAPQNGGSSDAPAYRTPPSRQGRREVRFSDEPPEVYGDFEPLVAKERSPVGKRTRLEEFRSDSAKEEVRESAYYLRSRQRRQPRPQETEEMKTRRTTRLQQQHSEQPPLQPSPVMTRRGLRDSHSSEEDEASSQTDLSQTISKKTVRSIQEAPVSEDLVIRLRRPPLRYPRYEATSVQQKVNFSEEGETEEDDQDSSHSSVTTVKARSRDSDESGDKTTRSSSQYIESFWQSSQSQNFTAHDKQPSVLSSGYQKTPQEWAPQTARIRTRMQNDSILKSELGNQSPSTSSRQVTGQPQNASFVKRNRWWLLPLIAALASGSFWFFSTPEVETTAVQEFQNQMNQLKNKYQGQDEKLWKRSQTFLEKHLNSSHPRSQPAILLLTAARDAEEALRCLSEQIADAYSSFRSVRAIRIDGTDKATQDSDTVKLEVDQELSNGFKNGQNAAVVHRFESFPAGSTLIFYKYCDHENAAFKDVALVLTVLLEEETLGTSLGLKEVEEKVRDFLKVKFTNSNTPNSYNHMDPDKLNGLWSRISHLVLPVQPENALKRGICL
Sequence of Dickkopf-related protein 1 (Homo sapiens) (O94907 whole entry, looked up): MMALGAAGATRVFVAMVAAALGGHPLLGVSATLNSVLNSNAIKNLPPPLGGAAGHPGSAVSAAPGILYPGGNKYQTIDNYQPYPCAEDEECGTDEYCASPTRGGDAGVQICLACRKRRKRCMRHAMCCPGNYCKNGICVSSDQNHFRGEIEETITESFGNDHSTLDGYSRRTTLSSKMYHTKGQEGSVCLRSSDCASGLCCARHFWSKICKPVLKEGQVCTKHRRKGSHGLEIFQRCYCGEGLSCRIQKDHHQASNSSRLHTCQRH
Sequence of Left-right determination factor 2 (Homo sapiens) (O00292 whole entry, looked up): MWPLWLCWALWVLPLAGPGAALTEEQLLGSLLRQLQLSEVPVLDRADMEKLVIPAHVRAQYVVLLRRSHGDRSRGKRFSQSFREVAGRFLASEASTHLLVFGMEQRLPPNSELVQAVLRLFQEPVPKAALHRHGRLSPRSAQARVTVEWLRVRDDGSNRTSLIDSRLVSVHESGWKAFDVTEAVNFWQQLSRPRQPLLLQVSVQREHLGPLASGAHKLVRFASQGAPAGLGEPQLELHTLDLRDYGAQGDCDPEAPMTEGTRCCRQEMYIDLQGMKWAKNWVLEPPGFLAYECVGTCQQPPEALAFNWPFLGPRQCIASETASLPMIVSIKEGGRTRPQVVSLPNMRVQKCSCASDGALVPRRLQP
Sequence of Epidermal growth factor receptor (Homo sapiens) (P00533 whole entry, looked up): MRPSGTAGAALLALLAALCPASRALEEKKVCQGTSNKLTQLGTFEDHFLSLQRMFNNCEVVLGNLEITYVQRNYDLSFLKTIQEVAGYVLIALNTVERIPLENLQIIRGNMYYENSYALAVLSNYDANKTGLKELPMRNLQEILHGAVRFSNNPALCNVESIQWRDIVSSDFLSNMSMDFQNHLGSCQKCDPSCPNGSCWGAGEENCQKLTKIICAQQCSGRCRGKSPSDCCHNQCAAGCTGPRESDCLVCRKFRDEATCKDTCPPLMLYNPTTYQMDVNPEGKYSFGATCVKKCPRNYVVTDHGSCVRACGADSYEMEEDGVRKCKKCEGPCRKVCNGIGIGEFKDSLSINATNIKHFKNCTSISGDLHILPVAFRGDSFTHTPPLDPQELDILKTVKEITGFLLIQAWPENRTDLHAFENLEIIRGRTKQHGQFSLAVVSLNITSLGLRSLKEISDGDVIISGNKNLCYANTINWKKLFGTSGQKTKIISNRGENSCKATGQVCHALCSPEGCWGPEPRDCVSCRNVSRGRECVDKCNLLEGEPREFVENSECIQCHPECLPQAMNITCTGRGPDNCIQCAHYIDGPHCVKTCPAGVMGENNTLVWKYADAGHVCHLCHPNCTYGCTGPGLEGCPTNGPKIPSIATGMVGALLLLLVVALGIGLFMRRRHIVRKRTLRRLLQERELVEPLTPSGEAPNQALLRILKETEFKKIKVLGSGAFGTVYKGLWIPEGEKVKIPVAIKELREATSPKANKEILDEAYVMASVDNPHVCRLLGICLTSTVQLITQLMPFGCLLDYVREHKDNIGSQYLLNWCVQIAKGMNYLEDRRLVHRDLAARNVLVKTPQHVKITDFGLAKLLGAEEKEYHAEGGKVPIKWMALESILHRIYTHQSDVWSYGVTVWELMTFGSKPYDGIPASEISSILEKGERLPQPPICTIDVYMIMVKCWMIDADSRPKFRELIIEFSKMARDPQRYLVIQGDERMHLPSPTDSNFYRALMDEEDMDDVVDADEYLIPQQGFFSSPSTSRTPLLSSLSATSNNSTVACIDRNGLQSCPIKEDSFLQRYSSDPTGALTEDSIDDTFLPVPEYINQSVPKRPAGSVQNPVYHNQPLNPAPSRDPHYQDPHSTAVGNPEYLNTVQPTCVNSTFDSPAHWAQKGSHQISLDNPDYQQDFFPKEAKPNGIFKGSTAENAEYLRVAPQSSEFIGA
Sequence of Fibroblast growth factor 10 (Homo sapiens) (O15520 whole entry, looked up): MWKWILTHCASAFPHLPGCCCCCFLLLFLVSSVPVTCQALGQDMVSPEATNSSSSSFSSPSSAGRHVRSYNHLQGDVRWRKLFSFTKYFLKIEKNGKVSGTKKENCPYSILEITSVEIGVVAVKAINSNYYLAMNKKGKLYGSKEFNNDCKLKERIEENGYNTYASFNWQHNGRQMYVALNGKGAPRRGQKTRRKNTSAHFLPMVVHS
Sequence of Follistatin-related protein 3 (Homo sapiens) (O95633 whole entry, looked up): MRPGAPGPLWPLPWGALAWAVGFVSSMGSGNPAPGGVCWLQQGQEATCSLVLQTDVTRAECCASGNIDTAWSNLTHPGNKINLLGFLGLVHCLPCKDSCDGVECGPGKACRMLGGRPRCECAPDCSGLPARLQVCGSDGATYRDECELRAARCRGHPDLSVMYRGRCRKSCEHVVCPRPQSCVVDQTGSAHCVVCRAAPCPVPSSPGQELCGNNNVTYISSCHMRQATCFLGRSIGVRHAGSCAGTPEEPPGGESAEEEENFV

| SMILES | composite z-score [1] | composite z-score [2] | composite z-score [3] | z-score [4] | composite z-score [5] | composite z-score [6] | composite z-score [7] | composite z-score [8] | composite z-score [9] | composite z-score [10] | composite z-score [11] | z-score [12] | composite z-score [13] | composite z-score [14] | composite z-score [15] | composite z-score [16] | composite z-score [17] | composite z-score [18] | composite z-score [19] | composite z-score [20] |
| --- | --- | --- | --- | --- | --- | --- | --- | --- | --- | --- | --- | --- | --- | --- | --- | --- | --- | --- | --- | --- |
| CC(C)=CCCC(C)=CCON=C1C[C@@H](O)[C@@H](O)[C@@H]2[C@@H]3C(=O)N([C@@H](C)c4ccccc4)C(=O)[C@@H]3CC[C@H]12 | 0.948 | -0.238 | -0.213 | -1.19 (inactive) | 0.739 | 0.692 | 0.525 | 0.718 | 0.645 | 1.15 | 0.893 | -0.745 | 0.773 | -0.282 | -0.782 | -0.0644 | 0.265 | -0.44 | 0.166 | 0.417 |
| CCOC(=O)C[C@H]1[C@H](OC(=O)c2ccccc2-c2ccccc2)[C@@H](NC(=O)c2ccccc2)c2cc(OCCCO)ccc2N1C(=O)c1ccc2ccccc2n1 | -0.134 and 0.522 | 0.298 and -0.106 | 0.229 and 0.0414 | -0.0583 (inactive) and -0.0708 (inactive) | 0.97 and 0.586 | 0.612 and 0.576 | 0.284 and 0.207 | 0.47 and 0.8 | 0.452 and 0.19 | 0.227 and 0.981 | 0.288 and 1.08 | -1.19 and -0.583 | 0.668 and 0.619 | -0.118 and 1.47 | -0.148 and 0.227 | 0.0324 and -0.108 | -0.2 and 0.0078 | -0.122 and 0.386 | 0.491 and 0.364 | 0.328 and 0.833 |
| Cc1cc2c(nc1C)CCCN2CC(O)CN1CCCc2nc(-c3ccc(Br)cc3)ccc21 (stereo not given) | 1.16 and 0.822 | 0.116 and 1.46 | 0.334 and 0.608 | -0.605 (inactive) and -0.58 (inactive) | 1.21 and 1.31 | 1.29 and 1.14 | 0.852 and 1.05 | 1.43 and 1.25 | 1.06 and 1.08 | 1.33 and 1.31 | 1.32 and 1.19 | -1.3 and -2.09 | 0.917 and 0.75 | 0.645 and 1.01 | -0.0329 and 0.151 | 0.361 and 0.499 | 0.641 and 1.58 | 0.676 and 1.1 | 0.126 and 1.1 | 1.92 and 2.78 |
| CC(C)N1CC=CC23O[C@@H]4C=CCCOC(=O)C4[C@H]2C(=O)N(C(C)CO)[C@@H]3C1=O (stereo not given in full) | 0.966 and -0.2 | 0.802 and -0.0438 | 1 and 0.404 | -1.6 (inactive) and -1.03 (inactive) | -0.858 and -0.457 | -0.132 and -0.547 | -1.71 and -0.693 | -1.66 and -0.676 | -2.56 and -0.647 | 0.644 and 1.35 | 0.163 and -0.9 | 0.179 and -0.144 | -1.4 and -1.42 | -0.302 and -0.271 | 0.269 and 0.224 | -0.26 and -0.152 | -0.138 and 0.0305 | 0.111 and -0.0784 | 1.62 and 0.0015 | -0.712 and -1.74 |
| C=CCN(C(=O)C1N(CCOCCO)C(=O)C2C(C(=O)O)C3C=CC21O3)C(C)(C)C (stereo not given) | 1.73 and -1.59 | -0.128 and -0.31 | 0.867 and 0.619 | -0.235 (inactive) and 0.32 (inactive) | -1.8 and -1.24 | -1.76 and -0.852 | -2.23 and -1.56 | -2.47 and -1.69 | -2.47 and -1.32 | -1.84 and -3.28 | -1.22 and -1.53 | 0.178 and 0.975 | -4.53 and -1.35 | -0.219 and -0.133 | 0.785 and 0.498 | -0.27 and -0.352 | -0.138 and -0.214 | -0.158 and -0.509 | -1.53 and -1.78 | -0.606 and -0.737 |
| C=CCN(C(=O)C(c1cccs1)N(C(=O)/C=C\C(=O)O)c1c(Cl)cccc1CO)C(C)(C)C (stereo not given) | 1.25 and -0.0135 | 0.352 and 0.285 | 1.38 and 1.31 | -0.321 (inactive) and -0.297 (inactive) | -2.54 and -1.41 | -2.14 and -1.33 | -2.12 and -2.63 | -2.45 and -2.23 | -3.69 and -3.04 | -3.4 and -1.92 | -1.05 and -0.821 | -0.814 and -1.62 | -4.4 and -3.37 | -1.1 and -0.796 | 0.802 and 0.271 | -0.304 and -0.202 | -0.0769 and -0.138 | -0.263 and -0.036 | -1.05 and -1.62 | -1.29 and -1.31 |
| C=CCN(CCCC)C(=O)C1N(CCOCCO)C(=O)C2C(C(=O)O)C3C=CC21O3 (stereo not given) | 1.46 and 0.591 | -0.0203 and -0.336 | 1.02 and 0.53 | 0.391 (inactive) and 0.915 (inactive) | -1.38 and -1.65 | -1.47 and -1.21 | -1.89 and -1.27 | -1.5 and -2.25 | -3.09 and -1.87 | -3.45 and -2.19 | -0.0707 and -0.913 | 0.367 and 0.91 | -2.91 and -1.58 | -0.794 and -0.296 | -0.0435 and 0.108 | -0.256 and -0.287 | -0.138 | -0.216 and -0.352 | 1.59 and -0.819 | -1.59 and -0.552 |
| C=C[C@@H](C)[C@@H](O)c1ccc(OCCO)cc1 | 0.886 and 1.38 | -0.265 and -0.238 | 1.09 and 0.349 | 0.26 (inactive) and -1.46 (inactive) | -1.75 and -1.12 | -0.736 and -0.659 | -2.13 and -2.11 | -1.25 and -1.05 | -2.51 and -1.8 | -3.81 and -0.988 | -1.62 and -1.54 | -0.934 and -0.376 | -2.93 and -2.01 | -0.905 and -0.8 | 0.129 and 0.206 | -0.286 and -0.27 | -0.221 and -0.17 | -0.512 and -0.141 | -0.603 and 1.44 | -1.5 and -1.44 |
| C=CCN(C(=O)C1N(CCCCCCO)C(=O)C2C(C(=O)O)C3C=CC21O3)c1ccc(OC)cc1 (stereo not given) | 1.04 and -1.32 | 0.0787 and 0.332 | 1.27 and 1.18 | -1.67 (inactive) and -0.118 (inactive) | -0.791 and -1.26 | -0.329 and -0.852 | -2.79 and -2.32 | -2.58 and -1.84 | -2.84 and -2.35 | -1.71 and -1.78 | -0.862 and -1.21 | -0.67 and -0.824 | -3.9 and -3.75 | -0.0411 and -1.13 | 0.734 and 0.0742 | -0.224 and -0.124 | -0.0011 and 0.551 | 0.692 and 0.838 | 2.83 and 1.74 | -2.05 and -1.37 |
| C=CCN(Cc1ccccc1)C(=O)C(c1cccs1)N(C(=O)/C=C\C(=O)O)c1ccc(CCO)cc1 (stereo not given) | -0.14 and -0.0434 | -0.141 and -0.17 | 0.98 and 0.85 | 0.203 (inactive) and 0.258 (inactive) | -1.22 and -2.14 | -1.23 and -1.61 | -1.96 and -1.68 | -1.91 and -1.88 | -2.15 and -2.42 | -1.76 and -3.2 | -0.325 and -0.505 | 0.0048 and 0.875 | -2.74 and -3.22 | -0.729 and -1 | 0.204 and -0.257 | -0.243 and -0.252 | -0.221 and -0.138 | -0.4 and -0.118 | -0.648 and -0.326 | -1.7 and -1.25 |
| COC(=O)c1c2oc(c1C(=O)OC)C(=O)N[C@@H](Cc1ccccc1)Cn1cc(nn1)C1(CCCCC1)NC(=O)N[C@H](CO)CC2 | 0.582 and 0.45 | 0.407 and -0.327 | -0.287 and -0.366 | -0.55 (inactive) and -1.56 (inactive) | 1.16 and 0.505 | 0.86 and 0.41 | 0.158 and 0.198 | 0.794 and 0.388 | 0.749 and 0.194 | 0.728 and -0.0236 | 0.773 and 0.664 | -0.16 and -0.583 | 0.564 and 0.328 | 0.0754 and -0.157 | 0.0102 and -0.607 | -0.0403 and -0.0924 | 0.0684 and -0.0904 | -0.0604 and 0.149 | 2.36 and 0.399 | 1.53 and 0.281 |

— PubChem BioAssay
